# “And” between values parts separate entries of the source, which are not always exact repeats. Equal values may be shown once. Results filed as inconclusive are left out. The source made the active and inactive calls. Rule for the calls, unless noted: active = hit-call score of the fitted dose curve at least 0.9, where 1 is the maximum; inconclusive = response in the unintended direction; inactive = score below 0.9.
# Columns and labels:
# [1] = read-out: solute carrier (SLC22A6), SLC22A6 (gene 9356); assay: LTEA_HepaRG_SLC22A6: Life Technologies and Expression Analysis (LTEA) Assay for solute carrier (SLC22A6) using HepaRG (AID 2283653; active = hit-call score of the fitted dose curve at least 0.9, where 1 is the maximum; inactive = score below 0.9); conditions: mRNA level, 48 h; actives raise or lower the signal
# Method in brief: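 Differentiated human HepaRG cells were exposed for 48 h in serum-free induction medium to eight concentrations (top 100 uM, half-log steps, 0.5% DMSO), in duplicate. SLC22A6 mRNA was quantified by qRT-PCR, normalised to ACTB, GAPDH and POLR2A, and fitted bidirectionally against DMSO.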
# [2] = Tanguay_ZF_120hpf_NC_legacy: (Legacy) Oregon State University Tanguay Lab 120 Hour Post-fertilization zebrafish Assay for Notochord and Tail Malformation (AID 2283656)
# Method in brief: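 Dechorionated Tropical 5D wild-type zebrafish embryos, one per well from 6 hpf, statically exposed to 120 hpf at 28C in 0.64% DMSO final. Notochord distortion scored present/absent by brightfield; dead embryos excluded.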
# [3] = read-out: solute carrier (SLC10A1), SLC10A1 (gene 6554); assay: LTEA_HepaRG_SLC10A1: Life Technologies and Expression Analysis (LTEA) Assay for solute carrier (SLC10A1) using HepaRG (AID 2283657; active = hit-call score of the fitted dose curve at least 0.9, where 1 is the maximum; inactive = score below 0.9); conditions: mRNA level, 48 h; actives raise or lower the signal
# Experimental: LTEA_HepaRG is a cell based, multiplexed-readout assay that uses HepaRG, a human liver cell line, with measurements taken at 48 hours after chemical dosing on a 96-well plate.LTEA_HepaRG_SLC10A1 is one of 102 assay component(s) measured in the LTEA HepaRG cell culture assay. It is a marker of NR mediated transport.Data from the assay component LTEA_HepaRG_SLC10A1 was analyzed into 1 endpoint. This assay endpoint, LTEA_HepaRG_SLC10A1, was analyzed with bidirectional fitting relative to DMSO as the negative control and baseline of activity. Using a type of inducible reporter, measures of mRNA induction for gain or loss-of-signal activity can be used to understand regulation of transcription factor activity. To generalize the intended target to other relatable targets, this assay endpoint is annotated to the transporter intended target family, where the subfamily is sodium/bile acid cotransporter.
# A total of 1060 chemcials from the ToxCast library were tested in eight-point concentration-response experiments. Cell culture and cytotoxicity assays were conducted at Thermo Fisher Scientific's Custom Services facility (Madison, WI). A single lot of human HepaRG cells (Thermo Fisher Scientific, Frederick, MD) was used for the cell culture experiments. 96-well format collagen type I coated plates of human HepaRG cells were prepared using established methods. Briefly, cryopreserved HepaRG cells were thawed, plated at a density of approximately 100,000 cells/well in HepaRG Thaw, Plate, and General Purpose media (HPRG770, Thermo Fisher Scientific), and incubated for 48 hours. 0.5% DMSO was selected as vehicle control to balance the requisite need of DMSO in HepaRG cultures to maintain differentiation (for example, baseline metabolism, proportions of hepatocytes vs. cholangiocytes), while enabling further hepatic receptor pathway activation (for example, PXR and CAR) in response to chemical exposure. 48 hours after plating, the culture medium was replaced with HepaRG Serum-Free Incudtion Media. Cells were exposed to each test chemical in duplicate and maintained in CO2 incubators for another 48 hours. Chemical plates were thawed to room temperature and 200x concentrations of treatment groups were prepared. 8-point conentration-reponse curves were made with the highest exposure at 100 uM, followed by half-log dilutions, all in 0.5% DMSO. […] Fluidigm's 96.96 Dynamic ArrayTM (Fluidigm, Amsterdam, the Netherlands) technology was used for gene expression analyses by quantitative reverse transcription polymerase chain reaction (qRT-PCR, performed by Quintiles/Expression Analysis, Durham, NC)89. […]
# [4] = read-out: matrix metalloproteinase-1 (MMP1), MMP1 (gene 4312); assay: LTEA_HepaRG_MMP1: Life Technologies and Expression Analysis (LTEA) Assay for matrix metalloproteinase-1 (MMP1) using HepaRG (AID 2283658; active = hit-call score of the fitted dose curve at least 0.9, where 1 is the maximum; inactive = score below 0.9); conditions: mRNA level, 48 h; actives raise or lower the signal
# Method in brief: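 Differentiated HepaRG cells, plated 48 h then switched to serum-free induction medium, were exposed in duplicate for 48 h to eight half-log concentrations up to 100 uM in 0.5% DMSO; MMP1 mRNA measured by qRT-PCR, normalized to ACTB, GAPDH, POLR2A.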
# [5] = tested on: Thyroperoxidase (TPO), gene 54314; assay: CCTE_Simmons_AUR_rTPO: CCTE's Amplex UltraRed Assay for Thyroperoxidase (TPO) Inhibition, Simmons Lab (AID 2283662);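 for AC50: potency for loss of signal meaning inhibition of peroxidase activity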
# Method in brief: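 Endpoint is decreased Amplex UltraRed fluorescence after a 30-min, 37C reaction of rat thyroid microsomes with 300 uM H2O2. Eight test concentrations (5 nM–87.5 uM final) in 0.5% DMSO, three biological replicates each.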
# [6] = CCTE_Simmons_CellTiterGLO_HEK293T: Viability Assessment in CCTE's Assays for Thyroperoxidase (TPO) Inhibition, Simmons Lab (AID 2283665);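 for AC50: cells exposed to compound for 24 h before readout; actives reduce ATP signal below DMSO vehicle meaning cytotoxicity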
# Method in brief: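 HEK293T cells in DMEM with 1% FBS, dosed 24 h at 37C with 8 concentrations, 5 nM–87.5 uM final, 0.5% DMSO. ATP measured by CellTiter Glo luminescence; loss of signal vs DMSO, three biological replicates.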
# [7] = Tanguay_ZF_120hpf_TR_legacy: (Legacy) Oregon State University Tanguay Lab 120 Hour Post-fertilization zebrafish Assay for Touch Response (AID 2283667)
# Method in brief: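 Tropical 5D wild-type zebrafish embryos statically exposed to 120 hpf at 28°C, sealed and dark-covered, 0.64% DMSO final; touch response scored as present/absent by brightfield microscopy at 120 hpf. Trimethyltin chloride 5 uM positive control; dead embryos not scored.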
# [8] = read-out: Cytochrome P450 (CYP24A1_1), CYP24A1 (gene 1591); assay: LTEA_HepaRG_CYP24A1_1: Life Technologies and Expression Analysis (LTEA) Assay for Cytochrome P450 (CYP24A1_1) using HepaRG (AID 2283671; active = hit-call score of the fitted dose curve at least 0.9, where 1 is the maximum; inactive = score below 0.9); conditions: mRNA level, 48 h; actives raise or lower the signal
# Method in brief: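 Differentiated human HepaRG cells in serum-free induction medium, exposed 48 h in duplicate to eight half-log concentrations from 100 uM top, 0.5% DMSO. Transcript measured by TaqMan qRT-PCR, normalised to ACTB, GAPDH, POLR2A; bidirectional fitting versus DMSO.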
# [9] = Tanguay_ZF_120hpf_SWIM_legacy: (Legacy) Oregon State University Tanguay Lab 120 Hour Post-fertilization zebrafish Assay for Swim Bladder Malformation (AID 2283654);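 note: swim bladder malformation in each larva scored yes or no under brightfield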
# Method in brief: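 Dechorionated wild-type Tropical 5D zebrafish embryos, one per well from 6 hpf, were statically exposed at 28C until 120 hpf in 0.64% DMSO. Swim bladder malformation scored as present/absent by brightfield microscopy; not scored in dead larvae.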
# [10] = Tanguay_ZF_120hpf_TRUN_legacy: (Legacy) Oregon State University Tanguay Lab 120 Hour Post-fertilization zebrafish Assay for Truncated Body (AID 2283655)
# Method in brief: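 Tropical 5D wild-type embryos, dechorionated with pronase at 4 hpf, were placed singly in wells at 6 hpf and statically exposed at 28C until 120 hpf, final DMSO 0.64%. Truncated body was scored present/absent by brightfield microscopy.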
smiles,measurement,setting,value
Oc1cccc2cccnc12,outcome,[1],inactive
same,outcome,[2],inactive
same,outcome,[3],inactive
same,outcome,[4],inactive
same,AC50,[5],18.4 µM (active) and 15.9 µM (active)
same,AC50,[6],15.8 µM (active) and 53.8 µM (active)
same,outcome,[7],inactive
same,outcome,[8],inactive
CCN1CCC2(CC1)COc1cc3c(cc12)N(C(=O)c1ccc(-c2ccc(-c4nnc(C)o4)cc2C)cc1)CC3,outcome,[9],inactive
same,outcome,[10],inactive
same,outcome,[2],inactive
same,outcome,[7],inactive
Cc1ccccc1N,outcome,[9],inactive
same,outcome,[10],inactive
same,outcome,[2],inactive
same,AC50,[5],2.19 µM (active) and 2.51 µM (active)
same,outcome,[6],inactive
same,outcome,[7],inactive
CCC(=O)C(CC(C)N(C)C)(c1ccccc1)c1ccccc1 (configuration not stated),outcome,[9],inactive
same,outcome,[10],inactive
same,outcome,[2],inactive
same,AC50,[7],39 µM (active)
COc1cc(-c2ccc(N)c(OC)c2)ccc1N,AC50,[9],95.5 µM (active)
same,outcome,[10],inactive
same,outcome,[2],inactive
same,outcome,[7],inactive
ClC1(Cl)C2(Cl)C3(Cl)C4(Cl)C(Cl)(Cl)C5(Cl)C3(Cl)C1(Cl)C5(Cl)C24Cl (configuration not stated),outcome,[1],inactive
same,outcome,[9],inactive
same,outcome,[10],inactive
same,outcome,[2],inactive
same,AC50,[3],1.22 µM (active)
same,outcome,[4],inactive
same,outcome,[7],inactive
same,outcome,[8],inactive
C=CC(=O)OCCCCCC(C)C,outcome,[9],inactive
same,outcome,[10],inactive
same,outcome,[2],inactive
same,outcome,[7],inactive
O=C(O)C(Cl)(Cl)Cl,outcome,[9],inactive
same,outcome,[10],inactive
same,outcome,[2],inactive
same,outcome,[5],inactive
same,outcome,[6],inactive
same,outcome,[7],inactive
CC(C)(c1ccccc1)c1ccc(O)c(C(C)(C)c2ccccc2)c1,outcome,[9],inactive
same,outcome,[10],inactive
same,AC50,[5],19.6 µM (active)
same,AC50,[6],5.35 µM (active)
same,outcome,[7],inactive
O=C(Nc1ccc2[nH]ccc2c1)c1cc2cc(F)ccc2n1Cc1cccc(F)c1,outcome,[9],inactive
same,outcome,[10],inactive
same,outcome,[2],inactive
same,AC50,[5],1.62 µM (active)
same,AC50,[6],0.753 µM (active)
same,outcome,[7],inactive
CC(=O)[O][Hg][c]1ccccc1,outcome,[9],inactive
same,outcome,[10],inactive
same,outcome,[2],inactive
same,outcome,[7],inactive
CC12CC1(C)C(=O)N(c1cc(Cl)cc(Cl)c1)C2=O (configuration not stated),outcome,[9],inactive
same,outcome,[10],inactive
same,outcome,[2],inactive
same,outcome,[5],inactive
same,outcome,[6],inactive
same,outcome,[7],inactive
O=[N+]([O-])c1ccc(O)c([N+](=O)[O-])c1,outcome,[9],inactive
same,outcome,[2],inactive
CCOP(=S)(OCC)SCSP(=S)(OCC)OCC,outcome,[9],inactive
same,outcome,[10],inactive
same,outcome,[2],inactive
same,AC50,[5],9.6 µM (active)
same,AC50,[6],46.6 µM (active)
same,outcome,[7],inactive
CCCCCCCCc1ccc(O)cc1,outcome,[9],inactive
same,outcome,[10],inactive
same,outcome,[2],inactive
same,AC50,[5],6.82 µM (active)
same,AC50,[6],22.6 µM (active)
same,outcome,[7],inactive
CC(C)(C)CC(C)(C)c1ccc(O)cc1,outcome,[9],inactive
same,outcome,[10],inactive
same,outcome,[2],inactive
same,AC50,[5],11.6 µM (active)
same,AC50,[6],9.53 µM (active)
same,outcome,[7],inactive
CC(C)(OO)c1ccccc1,outcome,[9],inactive
same,outcome,[10],inactive

# From PubChem BioAssay (EPA / NIEHS)
